Measurements reported in the supplement of paper PMC10338343.
± gives the standard deviation. Over roughly 3,700 sequences, “pre-steady-state target cleavage rate” has its median near 0.02; the highest 2% begin near 0.23. This is one part of a sample in which the highest values are shown more often than they occur.

The sequences below were run on MILI (PIWIL2) piRISC loaded with Kctd7 piRNA (26 nt) (assay: pre-steady-state target cleavage rate (min^-1); MIWI and MILI are mouse PIWI proteins and EfPiwi is from a freshwater sponge; tags in brackets are library labels; higher = faster piRNA-guided slicing of the target). Settings: guide: Kctd7 piRNA 5'p-UGUUAAUCUCUCAGAGAAGGUGACAG; auxiliary factor: 500 nM mouse GTSF1.
Experimental: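 Cleave-'n-Seq: a library of target RNAs (target site embedded in constant flanks, ACAGCATTCCGCGTTAGTGATATCCG... 5' flank; DNA-blocked outside the site) at 0.1 nM was incubated with 1 nM active mouse MILI or MIWI piRISC (synthetic 5'-monophosphorylated piRNA guide) with or without 500 nM mouse GTSF1 at 33 °C for 1 min to 16 h. Uncleaved targets were sequenced and normalised to non-target controls, and the pooled three trials were fitted to a burst-and-steady-state model to give the pre-steady-state cleavage rate (min^-1; k3 is constrained to at most 1e-4). Sequence is the target site only; target names encode pairing extent (gX:gY) and contiguous / 1-mismatch / 2-mismatch / bulge geometry. Fits with R² ≤ 0 are excluded.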
In the case of UAGUCUGUCACCUUCUCUGAGAGAUUCACA, the “pre-steady-state target cleavage rate” value is reported as 0.265 ± 0.059. In the case of UAGUGGGUCACCUUCUCUGAGAGAUUAACA, the “pre-steady-state target cleavage rate” value is reported as 0.175 ± 0.01. With UAGUCUGUCACCUUCUCCGAGAGAUUAACA the “pre-steady-state target cleavage rate” value was 0.21 ± 0.038. In the case of UAGUGAGUCACCUUCUCUGAGAGUAUAACA, the “pre-steady-state target cleavage rate” value is reported as 0.144 ± 0.057. In the case of UAGUGUGUCACCUUCUCCGAGAGAUUAACA, the “pre-steady-state target cleavage rate” value is reported as 0.373 ± 0.1. UAGUCUCUCACCUUCUCUGAGUGAUUAACA was tested, and the “pre-steady-state target cleavage rate” value was 0.00476 ± 0.0037. With “UAGUGUGUCACCUUCUCUGAGAGAUUAACU [g2:g25:cont:t1U]” the “pre-steady-state target cleavage rate” value was 0.187 ± 0.015. UAGUGUGUCACCUUCUCGAGAGAUUAACA was tested, and the “pre-steady-state target cleavage rate” value was 0.0644 ± 0.013. UAGUGACAGACCUUCUCUGUGAGAUAAACA was tested, and the “pre-steady-state target cleavage rate” value was 0.0102 ± 0.0046. UAGUGUCUCACCUUCUCUGAGAGUUUAACA was tested, and the “pre-steady-state target cleavage rate” value was 0.286 ± 0.038. UAGUGAGUCACCUUCUCUGAGAGGUUAACA was tested, and the “pre-steady-state target cleavage rate” value was 0.142 ± 0.019. In the case of UAGUGACACACCUUCUCUGAGACAUUAACA, the “pre-steady-state target cleavage rate” value is reported as 0.0514 ± 0.0091. For UAGUGAGUCACCUUGCUCUGAGAGAUUAACA, the “pre-steady-state target cleavage rate” value was 0.351 ± 0.077. With UAGUGACUCACCUUCUCUGAGAGAUUAUGA the “pre-steady-state target cleavage rate” value was 0.0729 ± 0.012. “UAGUGAGUCACCUUCUCUGAGAGAUUAACG [g2:g24:cont:t1G]” was tested, and the “pre-steady-state target cleavage rate” value was 0.284 ± 0.021. In the case of UAGUCUGUCACCUUCUCUGUGAGUUUAACA, the “pre-steady-state target cleavage rate” value is reported as 0.0314 ± 0.0059. UAGUCACUCACCUUCUCUGAGAGAUUAACA was tested, and the “pre-steady-state target cleavage rate” value was 0.207 ± 0.0095. With UAGUCAGUCACCAUCUCUGAGAGAUUAACA the “pre-steady-state target cleavage rate” value was 0.171 ± 0.0086. With UAGUGACUCACCUUCUCUGAGAGAUUAAAA the “pre-steady-state target cleavage rate” value was 0.0677 ± 0.02. With UAGUGAGUCACCUUCUCUGACAGUUUAACA the “pre-steady-state target cleavage rate” value was 0.0134 ± 0.0052. UAGUGAGUGACCUUCUCUGAGACAUUAACA was tested, and the “pre-steady-state target cleavage rate” value was 0.0267 ± 0.0076. For UAGUGUGUCACCUUGUCUGAGAGAUUAACA, the “pre-steady-state target cleavage rate” value was 0.134 ± 0.021. With UAGUGAGUCACCUUCUCUCUGAGAUUAACA the “pre-steady-state target cleavage rate” value was 0.0118 ± 0.0043. UAGUCUGUCACCUUCUCUGAGAGAGUAACA was tested, and the “pre-steady-state target cleavage rate” value was 0.245 ± 0.033. UAGUCUGUCACCUUCUCUGAGAAUUAACA was tested, and the “pre-steady-state target cleavage rate” value was 0.0747 ± 0.031. In the case of UAGUGUGUCACCUUCUCUGAGAGAUGUAACA, the “pre-steady-state target cleavage rate” value is reported as 0.159 ± 0.029. With UAGUGACAGUGGAAGUCUGAGAGUUAAACA the “pre-steady-state target cleavage rate” value was under 0.0001. UAGUGACACAGGUUCUCUGAGAGAUUAAGA was tested, and the “pre-steady-state target cleavage rate” value was 0.00675 ± 0.0025. For UAGUGACUCACCUUCUCUGAGAGAGUUAACA, the “pre-steady-state target cleavage rate” value was 0.118 ± 0.017. For UAGUGAGUCACCUUCUCUGAGAGAUUAAUCA, the “pre-steady-state target cleavage rate” value was 0.292 ± 0.053. For UAGUGACACACCUUCUCUGAGAGAAAUACA, the “pre-steady-state target cleavage rate” value was 0.0296 ± 0.013. For UAGUGAGUCACCUUCUGCUGAGAGAUUAACA, the “pre-steady-state target cleavage rate” value was 0.264 ± 0.058. In the case of UAGUGACUCACCUUCUCUGAGAGAUGUAACA, the “pre-steady-state target cleavage rate” value is reported as 0.172 ± 0.028. With UAGUCUGUCACCUUGCUCUGAGAGAUUAACA the “pre-steady-state target cleavage rate” value was 0.299 ± 0.059. UAGUGAGUCACCUUCUCUGAGAGAUUAAA was tested, and the “pre-steady-state target cleavage rate” value was 0.202 ± 0.045. For UAGUGUGUCACCUUCUGUCAGAGAUUAACA, the “pre-steady-state target cleavage rate” value was 0.039 ± 0.0051. In the case of UAGUGUGUCAGCUUCUCUGUGAGAUUAACA, the “pre-steady-state target cleavage rate” value is reported as 0.0415 ± 0.0032. UAGUGAGUCACCUUCUCUGAAGAGAUUAACA was tested, and the “pre-steady-state target cleavage rate” value was 0.0119 ± 0.0044. UAGUCUGUCACCUUCUCUGAGAGUUAAACA was tested, and the “pre-steady-state target cleavage rate” value was 0.328 ± 0.096. For UAGUGUGUCACCUUCUCUGAGAGUUAACA, the “pre-steady-state target cleavage rate” value was 0.194 ± 0.055. UAGUGACUCACCUUCUCUGAGAGUUAAACA was tested, and the “pre-steady-state target cleavage rate” value was 0.0666 ± 0.014. For UAGUCACACACCUUCUCUGAGAGAUUAACA, the “pre-steady-state target cleavage rate” value was 0.168 ± 0.011. For UAGUGAGUCACCUUCUCUGAGAGAUGUAACA, the “pre-steady-state target cleavage rate” value was 0.312 ± 0.047. In the case of UAGUGUGUCACCGUCUCUGAGAGAUUAACA, the “pre-steady-state target cleavage rate” value is reported as 0.113 ± 0.012. In the case of UAGUGAGUCACCUUCUCUGAGAGUAAAACA, the “pre-steady-state target cleavage rate” value is reported as 0.14 ± 0.045. In the case of UAGUGACAGUGCUUCUCUGAGAGAUUAUCA, the “pre-steady-state target cleavage rate” value is reported as 0.00765 ± 0.0025. In the case of UAGUGUCUCACCUUCUCUGAGAGAUUAUGA, the “pre-steady-state target cleavage rate” value is reported as 0.0163 ± 0.0063. With “UAGUGAGUCACCUUCUCUGAGAGAUUAACU [g2:g24:cont:t1U]” the “pre-steady-state target cleavage rate” value was 0.288 ± 0.038. For UAGUCAGUCACCUUCUCUGAGAGUUUAACA, the “pre-steady-state target cleavage rate” value was 0.261 ± 0.041. For UAGUCUCUCACCAUCUCUGAGAGAUUAACA, the “pre-steady-state target cleavage rate” value was 0.0256 ± 0.0069. In the case of UAGUGUGUCACCUUCUCUGAGAAUUAACA, the “pre-steady-state target cleavage rate” value is reported as 0.0848 ± 0.036. UAGUGAGUCACCUUCACUGACAGAUUAACA was tested, and the “pre-steady-state target cleavage rate” value was 0.0411 ± 0.013. UAGUGACAGUCCUUCUCUGAGAGAUUACCA was tested, and the “pre-steady-state target cleavage rate” value was 0.00831 ± 0.0032. In the case of UAGUGACACCACCUUCUCUGAGAGAUUAACA, the “pre-steady-state target cleavage rate” value is reported as 0.184 ± 0.017. UAGUGAGUCACCUUCUCUGAGAGAUUUAACA was tested, and the “pre-steady-state target cleavage rate” value was 0.225 ± 0.04. For UAGUGAGUCACCUUCUCUGAGAGAUUAAGA, the “pre-steady-state target cleavage rate” value was 0.219 ± 0.035. In the case of UAGUGACUCACCUUCUCUGAGAGAUUAAACA, the “pre-steady-state target cleavage rate” value is reported as 0.251 ± 0.035. “UAGUGAGUCACCUUCUCUGAGAGAUUAACA [g2:g24:cont:t1A]” was tested, and the “pre-steady-state target cleavage rate” value was 0.25 ± 0.021. In the case of UAGUCUGUGACGUUCUCUGAGAGAUUAACA, the “pre-steady-state target cleavage rate” value is reported as 0.147 ± 0.01. UAGUGACAGUGGAAGAGUGAGGAGAUUAACA was tested, and the “pre-steady-state target cleavage rate” value was under 0.0001. For UAGUGAGUCACCUUCUCUGCGAGAUUAACA, the “pre-steady-state target cleavage rate” value was 0.0952 ± 0.015. In the case of UAGUGACUCACCUUCUCGAGAGAUUAACA, the “pre-steady-state target cleavage rate” value is reported as 0.02 ± 0.0065. For UAGUGACACACCUUCUCUCUGAGAUUAACA, the “pre-steady-state target cleavage rate” value was 0.00653 ± 0.0037. For UAGUGUGUCACCUUCUCGGAGAGAUUAACA, the “pre-steady-state target cleavage rate” value was 0.153 ± 0.017. In the case of UAGUGACUCACCUUGUCUGAGACAUUAACA, the “pre-steady-state target cleavage rate” value is reported as 0.0647 ± 0.011. UAGUGACAGUGCUUCUCCGAGAGAUUAACA was tested, and the “pre-steady-state target cleavage rate” value was 0.0082 ± 0.0034. In the case of “UAGUGUGUCACCUUCUCUGAGAGAUUAACC [g2:g25:cont:t1C]”, the “pre-steady-state target cleavage rate” value is reported as 0.202 ± 0.014. UAGUGACACAGGAUCUCUGAGAGAUAUUGA was tested, and the “pre-steady-state target cleavage rate” value was under 0.0001. In the case of UAGUGAGUCACCCUUCUCUGAGAGAUUAACA, the “pre-steady-state target cleavage rate” value is reported as 0.19 ± 0.02. With UAGUGAGUCACCUUCUCUGAGAGAAUUACA the “pre-steady-state target cleavage rate” value was 0.105 ± 0.048. For UAGUGUGUCUCCUUCUCUGAGACAUUAACA, the “pre-steady-state target cleavage rate” value was 0.00482 ± 0.0038. In the case of UAGUGUGUCACCUUCUCUGAGAGAGUUAACA, the “pre-steady-state target cleavage rate” value is reported as 0.259 ± 0.046. In the case of UAGUGUGUCACCUACUCUGAGAGAUUAUCA, the “pre-steady-state target cleavage rate” value is reported as 0.239 ± 0.049. UAGUGUGUCACCCUUCUCUGAGAGAUUAACA was tested, and the “pre-steady-state target cleavage rate” value was 0.104 ± 0.016.
